# Test results published in PubChem BioAssay (NCATS).
# Results filed as inconclusive are left out. Unmarked numbers belong to inactive results. Calls of active or inactive are those of the source. Calls follow the shape of the dose curve; as a rule, active = well fitted inhibition curve with a large enough effect; inconclusive = small, poorly fitted or top-dose-only effect; inactive = no such curve, though single readings can be large or run the other way. Where a SMILES comes first, the peptide text is derived from it. The star is where a group is joined. Cbz = O=C(OCc1ccccc1)*; CH2Cl = ClC*
# Test system: Zika virus NS2B-NS3 protease (unlinked complex)
# Experiment: Primary screen GU Rhodamine qHTS for Zika virus inhibitors: Unlinked NS2B-NS3 protease assay (AID 1347159); also: nearly all actives have a fitted effect of over 60% in size
# Settings: Recombinant ZIKV NS2B-NS3 protease, Rhodamine110 substrate fluorescence; series mostly up to 107 µM; activity change, negative = inhibition: at the top concentration
# Outline: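 A qHTS format was used, with compound concentrations ranging up to 114 microM. Each compound was preincubated with 25 nM NS2B-NS3 protease, and the substrate was then added at 1.5 microM. Curves were fitted with a 4-parameter Hill model.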
# % is scaled to controls: 0 for no effect and ±100 for the full control effect; potency is read from the fitted curve at half-maximal effect.
Structure (SMILES),"activity change, negative = inhibition",Potency
CCC[C@H](N[C@H]1CCc2cc(F)cc(F)c2C1)C(=O)Nc1cn(C(C)(C)CNCC(C)(C)C)cn1,187%,–
COCC(=O)NC/C=C/c1ccc2ncnc(Nc3ccc(Oc4ccc(C)nc4)c(C)c3)c2c1,6.68%,–
COc1ccc(CCc2nc3cc(-c4c(C)noc4C)ccc3n2CC(C)N2CCOCC2)cc1Cl (stereo not given),0.0367%,–
C=C1CC[C@@H](O)[C@]2(C)CC[C@H]3C(=C)C(=O)O[C@@H]3[C@@H]12,-15.6%,–
c1cc(NC2CCNCC2)nc(-c2cnc3ccccn23)c1,17.9%,–
Cc1ccc(S(=O)(=O)N2CCC[C@H]2c2ccc(F)cc2)cc1,1.63%,–
NC(=O)c1nc(Nc2ccccc2)sc1NC(=O)C1CCCCC1,2.7%,–
C/C1=C/CCC2=CC(OC2=O)C(C)(C)/C=C/C1=O (stereo not given),4.28%,–
Nc1nc2c(c(N3CC[C@@H](N)C3)n1)CCCc1ccccc1-2,105%,–
C[C@@H]1CCCN1CCc1cc2cc(-c3ccc(C#N)cc3)ccc2o1,23.7%,–
Cc1ccc(C)c(NS(=O)(=O)c2cc(C(=O)Nc3ccccc3-c3ccccc3)ccc2C)c1,6.6%,–
CCCNCCc1ccc(NS(=O)(=O)c2ccc(OC(F)(F)F)cc2)cc1,27.1%,–
C[C@H](Nc1ncnc2nc[nH]c12)c1cc2cccc(Cl)c2c(=O)n1-c1ccccc1,-14.8%,–
C=C(C)[C@@H]1CC[C@]2(C(=O)O)CC[C@]3(C(=O)O)[C@H](CCC4[C@@]5(C)CCC(=O)C(C)(C)C5CC[C@]43C)C12 (stereo not given in full),-29.8% [at 57.1 µM],–
Cc1cc2c(F)c(Oc3ncnn4cc(OCC(C)OC(=O)C(C)N)c(C)c34)ccc2[nH]1 (stereo not given),160%,–
CC(=O)O[C@H]1CC(C)(C)CC2[C@]13CO[C@@]21CCC2[C@@]4(C)CC[C@H](O[C@@H]5OC[C@H](O[C@@H]6O[C@H](CO)[C@@H](O)[C@H](O)[C@H]6O[C@@H]6OC[C@@H](O)[C@H](O)[C@H]6O)[C@H](O)[C@H]5O[C@@H]5O[C@H](CO)[C@@H](O)[C@H](O)[C@H]5O)[C@@](C)(CO)C4CC[C@@]2(C)[C@]1(C)C[C@H]3O (stereo not given in full),7.77% [at 32.5 µM],–
COc1ccc(-c2ccc3c(N4CCOCC4C)nc(N4CCOCC4C)nc3n2)cc1CO (stereo not given),-10.9%,–
COc1cc(N2CCC(N3CCN(C)CC3)CC2)ccc1Nc1ncc(Cl)c(Nc2ccccc2P(C)(C)=O)n1,8.3%,–
O=C(CNC(=O)c1cccc(C(F)(F)F)c1)N[C@@H]1CCN(Cc2ccc(Cl)cc2)C1,13.2%,–
COc1cc(/C=N\NC(=O)c2ccc3c(c2)OCO3)ccc1OCc1ccccc1,-10.4%,–
C=C(C)C1CC(O)C(C)C12CC(O)C1(C)OC1C2O (stereo not given),-15.9%,–
Nc1cccc(CNC(=O)c2ccc(Oc3ccc(OCc4cccc(F)c4)cc3)nc2)c1,131%,–
CCC/C=C\C=C/CCc1cc(O)c([C@@H]2O[C@H](CO)[C@@H](O)[C@H](O)[C@H]2O)c(O)c1C(=O)OC,13.3% [at 57.1 µM],–
C=C1C(=O)O[C@H]2C[C@@H](C)[C@@H]3CCC(=O)[C@@]3(C)C[C@H]12,25.2%,–
CNCc1cc(-c2ccccc2F)n(S(=O)(=O)c2cccnc2)c1,29.4%,–
N#Cc1ccc(Nc2nc(-c3ccc(O)cc3O)cs2)cc1C(F)(F)F,–,10 µM (active)

# Test system: Zika virus NS2B-NS3 protease (linked construct)
# Experiment: Primary screen NINDS Rhodamine qHTS for Zika virus inhibitors (AID 1347160); also: nearly all actives have a fitted effect of over 55% in size
# Settings: purified NS2B-NS3 protease, Rhodamine110 substrate fluorescence; series mostly up to 57.1 µM; activity change, negative = inhibition: at the top concentration
# Outline: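 Kinetic fluorescence (Ex 480 nm, Em 540 nm) over 15 min with 1.5 microM Rhodamine110 peptide and 25 nM linked protease.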
Structure (SMILES),outcome,"activity change, negative = inhibition",Potency
COc1cc2c(cc1OCCCN1CCCC1)N=C(N)C21CCC1,inactive,–,–
O=C(c1cc(Cc2n[nH]c(=O)c3ccccc23)ccc1F)N1CCCNCC1,–,19.6%,–
CCN(Cc1ccccc1)C(=O)Cn1c(=O)n(C)c2cnc(-c3ccccc3)nc21,–,32.6%,–
CC(C)(C)c1ccc(-c2nc3c(N4CCN(Cc5ccc6nccnc6c5)CC4)cccc3[nH]2)cc1,–,64.5%,–
CC(C)C[C@H](NC(=O)CNC(=O)OCc1ccccc1)C(=O)N[C@@H](Cc1ccccc1)C(=O)CCl (Cbz-Gly-Leu-Phe-CH2Cl),–,-5.52%,–
COc1ccc(C(=O)Nc2c(Cl)cncc2Cl)cc1OC1CCCC1,–,-14.1%,–
CC(=O)N[C@H]1[C@H](O[C@H]2CC[C@@]3(C)C(CC[C@]4(C)C3CC=C3C5CC(C)(C)CC[C@]5(C(=O)O)C(O)C[C@]34C)C2(C)C)O[C@H](CO[C@@H]2O[C@H](C)[C@H](O)[C@H](O)[C@H]2O[C@@H]2OC[C@@H](O)[C@H](O)[C@H]2O)[C@@H](O)[C@@H]1O (stereo not given in full),–,-8.47% [at 15.1 µM],–
Cc1nc2ccc(CN(C)c3ccc(C(=O)NC(CCC(=O)O)C(=O)O)s3)cc2c(=O)[nH]1 (stereo not given),–,12.6%,–
Fc1ccc(-c2nc(-c3ccccc3F)[nH]c2-c2ccncc2)cc1,–,24.9%,–
CN1CCN(C2=Nc3ccccc3Nc3ccc(OS(=O)(=O)C(F)(F)F)cc32)CC1,inactive,–,–
CC1=CC2/C=C(\C)CCC(O)C(=O)C(O)CC(=O)C23C(=O)NC(CC(C)C)C3C1C (stereo not given),inactive [at 33.1 µM],–,–
Cc1[nH]c2ccc(F)cc2c1-c1nc2c3cccnc3c3ncccc3c2[nH]1,–,7.45%,–
CCNC(=O)C#Cc1ccc2c(C(=Nc3ccc(CN(C)C)cc3)c3ccccc3)c(O)[nH]c2c1,–,87.3% [at 33.1 µM],–
CCC[C@H](N[C@H]1CCc2cc(F)cc(F)c2C1)C(=O)Nc1cn(C(C)(C)CNCC(C)(C)C)cn1,–,143%,–
COCC(=O)NC/C=C/c1ccc2ncnc(Nc3ccc(Oc4ccc(C)nc4)c(C)c3)c2c1,–,20.9%,–
COc1ccc(CCc2nc3cc(-c4c(C)noc4C)ccc3n2CC(C)N2CCOCC2)cc1Cl (stereo not given),–,14.4%,–
C=C1CC[C@@H](O)[C@]2(C)CC[C@H]3C(=C)C(=O)O[C@@H]3[C@@H]12,–,-13.2%,–
c1cc(NC2CCNCC2)nc(-c2cnc3ccccn23)c1,–,-15.7%,–
Cc1ccc(S(=O)(=O)N2CCC[C@H]2c2ccc(F)cc2)cc1,–,-0.736%,–
NC(=O)c1nc(Nc2ccccc2)sc1NC(=O)C1CCCCC1,–,22%,–

Structure (SMILES),outcome,"activity change, negative = inhibition",Potency
C/C1=C/CCC2=CC(OC2=O)C(C)(C)/C=C/C1=O (stereo not given),–,-3.33%,–
Nc1nc2c(c(N3CC[C@@H](N)C3)n1)CCCc1ccccc1-2,–,59.6%,–
C[C@@H]1CCCN1CCc1cc2cc(-c3ccc(C#N)cc3)ccc2o1,–,159%,–
Cc1ccc(C)c(NS(=O)(=O)c2cc(C(=O)Nc3ccccc3-c3ccccc3)ccc2C)c1,–,-7.69%,–
CCCNCCc1ccc(NS(=O)(=O)c2ccc(OC(F)(F)F)cc2)cc1,inactive; activator,–,–
C[C@H](Nc1ncnc2nc[nH]c12)c1cc2cccc(Cl)c2c(=O)n1-c1ccccc1,–,-4.04%,–
C=C(C)[C@@H]1CC[C@]2(C(=O)O)CC[C@]3(C(=O)O)[C@H](CCC4[C@@]5(C)CCC(=O)C(C)(C)C5CC[C@]43C)C12 (stereo not given in full),inactive [at 33.1 µM],–,–
Cc1cc2c(F)c(Oc3ncnn4cc(OCC(C)OC(=O)C(C)N)c(C)c34)ccc2[nH]1 (stereo not given),–,285%,–
CC(=O)O[C@H]1CC(C)(C)CC2[C@]13CO[C@@]21CCC2[C@@]4(C)CC[C@H](O[C@@H]5OC[C@H](O[C@@H]6O[C@H](CO)[C@@H](O)[C@H](O)[C@H]6O[C@@H]6OC[C@@H](O)[C@H](O)[C@H]6O)[C@H](O)[C@H]5O[C@@H]5O[C@H](CO)[C@@H](O)[C@H](O)[C@H]5O)[C@@](C)(CO)C4CC[C@@]2(C)[C@]1(C)C[C@H]3O (stereo not given in full),–,-22.1% [at 15.1 µM],–
COc1ccc(-c2ccc3c(N4CCOCC4C)nc(N4CCOCC4C)nc3n2)cc1CO (stereo not given),–,4.76%,–
COc1cc(N2CCC(N3CCN(C)CC3)CC2)ccc1Nc1ncc(Cl)c(Nc2ccccc2P(C)(C)=O)n1,inactive,–,–
O=C(CNC(=O)c1cccc(C(F)(F)F)c1)N[C@@H]1CCN(Cc2ccc(Cl)cc2)C1,inactive,–,–
COc1cc(/C=N\NC(=O)c2ccc3c(c2)OCO3)ccc1OCc1ccccc1,inactive,–,–
C=C(C)C1CC(O)C(C)C12CC(O)C1(C)OC1C2O (stereo not given),–,15.9%,–
Nc1cccc(CNC(=O)c2ccc(Oc3ccc(OCc4cccc(F)c4)cc3)nc2)c1,–,80.1%,–
CCC/C=C\C=C/CCc1cc(O)c([C@@H]2O[C@H](CO)[C@@H](O)[C@H](O)[C@H]2O)c(O)c1C(=O)OC,–,-6.16% [at 33.1 µM],–
C=C1C(=O)O[C@H]2C[C@@H](C)[C@@H]3CCC(=O)[C@@]3(C)C[C@H]12,inactive,–,–
CNCc1cc(-c2ccccc2F)n(S(=O)(=O)c2cccnc2)c1,–,66.7%,–
N#Cc1ccc(Nc2nc(-c3ccc(O)cc3O)cs2)cc1C(F)(F)F,–,–,17.8 µM (active)
